# Assay results published in ChEMBL document CHEMBL1961873, “Compounds: GSK PKIS; Assays: Nanosyn kinase panel” (2012).
# Assays:
# [1] = molecular target: Sphingosine kinase 1 (Homo sapiens) (UniProt Q9NYA1); conditions: at 1 µM;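 further: mean SPHK1 inhibition value reported from the GSK PKIS kinase panel screen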
# [2] = molecular target: T1, Sphingosine kinase 2 (Homo sapiens) (UniProt Q9NRA0); conditions: at 0.1 µM
# T1 sequence (whole entry): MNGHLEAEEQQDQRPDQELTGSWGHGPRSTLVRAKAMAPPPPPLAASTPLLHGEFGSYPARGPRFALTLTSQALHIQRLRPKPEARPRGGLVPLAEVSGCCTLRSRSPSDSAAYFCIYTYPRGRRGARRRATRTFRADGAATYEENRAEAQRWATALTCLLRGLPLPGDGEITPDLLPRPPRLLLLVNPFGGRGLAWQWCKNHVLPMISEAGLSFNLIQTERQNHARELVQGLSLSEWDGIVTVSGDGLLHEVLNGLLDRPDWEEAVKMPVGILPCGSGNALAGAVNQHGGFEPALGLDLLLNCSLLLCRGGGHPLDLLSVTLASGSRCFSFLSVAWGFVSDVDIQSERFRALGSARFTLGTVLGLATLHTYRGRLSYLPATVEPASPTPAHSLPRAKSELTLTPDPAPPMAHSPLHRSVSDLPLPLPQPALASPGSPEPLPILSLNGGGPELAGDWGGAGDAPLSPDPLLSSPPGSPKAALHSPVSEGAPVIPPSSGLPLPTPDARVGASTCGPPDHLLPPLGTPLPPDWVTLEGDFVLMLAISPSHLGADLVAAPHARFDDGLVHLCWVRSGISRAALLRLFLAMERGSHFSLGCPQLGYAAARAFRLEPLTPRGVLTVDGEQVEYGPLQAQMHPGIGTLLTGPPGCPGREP
# [3] = molecular target: T1, Sphingosine kinase 2 (Homo sapiens); conditions: at 1 µM
# [4] = molecular target: Casein kinase II subunit alpha (Homo sapiens) (UniProt P68400); conditions: at 0.1 µM
# Sequence of Casein kinase II subunit alpha (Homo sapiens) (P68400 whole entry, looked up): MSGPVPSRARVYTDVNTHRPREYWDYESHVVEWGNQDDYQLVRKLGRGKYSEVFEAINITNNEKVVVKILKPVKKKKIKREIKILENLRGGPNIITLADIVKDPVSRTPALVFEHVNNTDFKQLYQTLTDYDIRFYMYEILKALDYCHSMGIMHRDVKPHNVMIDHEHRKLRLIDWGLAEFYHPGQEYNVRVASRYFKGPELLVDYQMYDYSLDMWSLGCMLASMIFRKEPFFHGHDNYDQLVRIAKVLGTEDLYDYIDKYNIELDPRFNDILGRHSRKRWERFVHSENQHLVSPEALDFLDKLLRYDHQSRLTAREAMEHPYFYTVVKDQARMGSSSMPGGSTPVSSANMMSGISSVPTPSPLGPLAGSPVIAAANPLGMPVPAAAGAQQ
# [5] = molecular target: Casein kinase II subunit alpha (Homo sapiens) (UniProt P68400); conditions: at 1 µM
# [6] = molecular target: T2, Inhibitor of nuclear factor kappa-B kinase subunit alpha (Homo sapiens) (UniProt O15111); conditions: at 0.1 µM
# T2 sequence (whole entry): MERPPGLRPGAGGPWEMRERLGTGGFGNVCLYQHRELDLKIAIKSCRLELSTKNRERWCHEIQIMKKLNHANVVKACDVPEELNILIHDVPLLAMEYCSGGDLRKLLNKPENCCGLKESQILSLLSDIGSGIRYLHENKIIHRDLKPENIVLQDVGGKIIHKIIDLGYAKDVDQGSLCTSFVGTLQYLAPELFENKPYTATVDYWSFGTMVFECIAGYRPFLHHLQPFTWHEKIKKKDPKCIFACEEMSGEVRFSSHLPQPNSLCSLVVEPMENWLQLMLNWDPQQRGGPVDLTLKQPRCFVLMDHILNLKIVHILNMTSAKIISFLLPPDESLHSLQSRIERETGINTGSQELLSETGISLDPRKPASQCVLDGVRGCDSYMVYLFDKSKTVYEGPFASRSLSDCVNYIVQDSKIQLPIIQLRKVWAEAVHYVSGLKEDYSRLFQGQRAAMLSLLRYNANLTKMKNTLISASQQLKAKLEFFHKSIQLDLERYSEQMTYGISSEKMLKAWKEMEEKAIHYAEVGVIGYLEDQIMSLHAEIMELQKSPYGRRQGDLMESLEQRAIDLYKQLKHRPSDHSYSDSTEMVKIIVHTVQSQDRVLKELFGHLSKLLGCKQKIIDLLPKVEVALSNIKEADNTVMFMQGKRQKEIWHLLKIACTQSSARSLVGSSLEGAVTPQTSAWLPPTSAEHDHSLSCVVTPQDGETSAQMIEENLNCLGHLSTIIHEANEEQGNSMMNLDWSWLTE
# [7] = molecular target: T2, Inhibitor of nuclear factor kappa-B kinase subunit alpha (Homo sapiens); conditions: at 1 µM
# [8] = molecular target: T3, Inhibitor of nuclear factor kappa-B kinase subunit beta (Homo sapiens) (UniProt O14920); conditions: at 0.1 µM
# T3 sequence (whole entry): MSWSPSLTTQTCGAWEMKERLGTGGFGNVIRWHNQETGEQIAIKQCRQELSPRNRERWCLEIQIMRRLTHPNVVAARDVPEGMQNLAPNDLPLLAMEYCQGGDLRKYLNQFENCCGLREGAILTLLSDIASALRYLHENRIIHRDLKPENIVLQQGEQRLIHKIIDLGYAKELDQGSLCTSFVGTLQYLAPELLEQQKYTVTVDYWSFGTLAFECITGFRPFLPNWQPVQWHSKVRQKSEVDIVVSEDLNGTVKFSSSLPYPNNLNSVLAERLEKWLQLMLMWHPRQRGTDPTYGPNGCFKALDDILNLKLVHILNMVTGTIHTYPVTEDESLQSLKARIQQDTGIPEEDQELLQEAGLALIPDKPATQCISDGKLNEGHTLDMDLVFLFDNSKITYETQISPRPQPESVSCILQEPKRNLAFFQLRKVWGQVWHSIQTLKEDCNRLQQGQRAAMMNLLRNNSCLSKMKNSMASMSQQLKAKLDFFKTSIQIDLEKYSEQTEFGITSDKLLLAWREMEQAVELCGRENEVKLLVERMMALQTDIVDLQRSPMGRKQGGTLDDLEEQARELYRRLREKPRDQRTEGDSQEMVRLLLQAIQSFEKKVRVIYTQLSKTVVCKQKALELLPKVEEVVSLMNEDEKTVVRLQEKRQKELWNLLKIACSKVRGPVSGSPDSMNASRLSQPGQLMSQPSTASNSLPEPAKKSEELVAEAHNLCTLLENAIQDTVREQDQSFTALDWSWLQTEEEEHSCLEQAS
# [9] = molecular target: T3, Inhibitor of nuclear factor kappa-B kinase subunit beta (Homo sapiens); conditions: at 1 µM
# [10] = molecular target: T4, Inhibitor of nuclear factor kappa-B kinase subunit epsilon (Homo sapiens) (UniProt Q14164); conditions: at 0.1 µM
# T4 sequence (whole entry): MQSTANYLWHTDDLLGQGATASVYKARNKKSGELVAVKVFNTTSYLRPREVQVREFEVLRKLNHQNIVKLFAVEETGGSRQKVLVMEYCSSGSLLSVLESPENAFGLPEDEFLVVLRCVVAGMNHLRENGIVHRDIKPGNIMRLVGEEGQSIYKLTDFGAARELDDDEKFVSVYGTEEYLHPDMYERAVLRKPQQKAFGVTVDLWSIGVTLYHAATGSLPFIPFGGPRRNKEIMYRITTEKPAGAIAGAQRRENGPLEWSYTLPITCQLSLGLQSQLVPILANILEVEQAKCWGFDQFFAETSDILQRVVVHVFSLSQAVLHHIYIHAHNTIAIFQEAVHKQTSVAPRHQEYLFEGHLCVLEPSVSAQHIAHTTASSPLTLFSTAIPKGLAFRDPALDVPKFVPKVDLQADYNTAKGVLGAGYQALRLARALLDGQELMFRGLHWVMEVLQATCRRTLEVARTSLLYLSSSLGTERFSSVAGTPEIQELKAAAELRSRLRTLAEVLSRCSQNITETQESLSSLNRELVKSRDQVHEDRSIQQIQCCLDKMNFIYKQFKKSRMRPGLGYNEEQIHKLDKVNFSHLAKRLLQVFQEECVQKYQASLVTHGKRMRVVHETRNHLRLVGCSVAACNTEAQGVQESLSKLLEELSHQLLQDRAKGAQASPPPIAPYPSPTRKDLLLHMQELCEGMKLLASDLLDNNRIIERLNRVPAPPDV
# [11] = molecular target: T4, Inhibitor of nuclear factor kappa-B kinase subunit epsilon (Homo sapiens); conditions: at 1 µM
# [12] = molecular target: T5, Serine/threonine-protein kinase Nek1 (Homo sapiens) (UniProt Q96PY6); conditions: at 0.1 µM
# T5 sequence (whole entry): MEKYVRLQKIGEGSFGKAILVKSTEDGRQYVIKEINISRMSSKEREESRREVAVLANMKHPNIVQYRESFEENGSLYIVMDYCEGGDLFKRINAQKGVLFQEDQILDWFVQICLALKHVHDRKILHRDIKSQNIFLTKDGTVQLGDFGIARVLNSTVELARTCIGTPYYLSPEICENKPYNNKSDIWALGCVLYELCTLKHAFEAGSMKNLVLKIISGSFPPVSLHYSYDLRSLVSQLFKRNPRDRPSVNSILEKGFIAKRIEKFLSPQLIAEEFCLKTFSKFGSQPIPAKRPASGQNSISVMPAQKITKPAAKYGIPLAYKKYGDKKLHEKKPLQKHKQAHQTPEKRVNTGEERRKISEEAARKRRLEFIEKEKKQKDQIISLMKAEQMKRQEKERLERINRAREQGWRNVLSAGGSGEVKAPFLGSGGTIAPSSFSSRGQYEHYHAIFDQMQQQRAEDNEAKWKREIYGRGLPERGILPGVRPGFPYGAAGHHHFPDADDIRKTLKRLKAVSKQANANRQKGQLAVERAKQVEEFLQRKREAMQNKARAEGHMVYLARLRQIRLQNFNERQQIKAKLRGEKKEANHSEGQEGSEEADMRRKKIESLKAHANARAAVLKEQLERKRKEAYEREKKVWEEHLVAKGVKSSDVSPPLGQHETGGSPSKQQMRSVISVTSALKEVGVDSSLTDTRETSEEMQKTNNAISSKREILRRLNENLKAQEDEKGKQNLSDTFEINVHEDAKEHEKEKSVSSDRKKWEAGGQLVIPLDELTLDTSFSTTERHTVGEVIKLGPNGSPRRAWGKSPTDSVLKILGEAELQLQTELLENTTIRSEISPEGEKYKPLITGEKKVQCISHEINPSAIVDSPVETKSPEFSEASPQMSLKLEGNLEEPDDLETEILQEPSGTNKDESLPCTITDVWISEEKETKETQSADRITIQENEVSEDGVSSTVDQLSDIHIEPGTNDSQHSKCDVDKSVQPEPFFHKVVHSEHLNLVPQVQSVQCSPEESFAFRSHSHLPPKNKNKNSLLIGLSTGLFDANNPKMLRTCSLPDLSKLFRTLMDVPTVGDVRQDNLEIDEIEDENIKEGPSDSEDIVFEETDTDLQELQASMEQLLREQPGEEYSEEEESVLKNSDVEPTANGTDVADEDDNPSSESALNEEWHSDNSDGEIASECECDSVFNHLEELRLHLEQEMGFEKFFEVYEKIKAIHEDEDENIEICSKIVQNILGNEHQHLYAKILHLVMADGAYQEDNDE
# [13] = molecular target: T5, Serine/threonine-protein kinase Nek1 (Homo sapiens); conditions: at 1 µM
# [14] = molecular target: T6, Serine/threonine-protein kinase Nek2 (Homo sapiens) (UniProt P51955); conditions: at 0.1 µM
# T6 sequence (whole entry): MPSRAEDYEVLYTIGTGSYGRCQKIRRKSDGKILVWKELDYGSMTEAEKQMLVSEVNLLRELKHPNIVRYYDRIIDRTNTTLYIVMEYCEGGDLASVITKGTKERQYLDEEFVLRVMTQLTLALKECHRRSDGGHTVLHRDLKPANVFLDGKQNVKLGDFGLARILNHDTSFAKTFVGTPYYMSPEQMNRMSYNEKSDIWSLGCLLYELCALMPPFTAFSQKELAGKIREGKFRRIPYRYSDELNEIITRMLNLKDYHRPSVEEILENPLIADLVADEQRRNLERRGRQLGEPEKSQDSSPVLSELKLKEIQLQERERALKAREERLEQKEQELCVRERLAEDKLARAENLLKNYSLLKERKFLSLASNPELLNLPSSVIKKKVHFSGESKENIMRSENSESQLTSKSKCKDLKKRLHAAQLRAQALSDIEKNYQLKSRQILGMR
# [15] = molecular target: T6, Serine/threonine-protein kinase Nek2 (Homo sapiens); conditions: at 1 µM
# [16] = molecular target: Serine/threonine-protein kinase Nek6 (Homo sapiens) (UniProt Q9HC98); conditions: at 0.1 µM
# Sequence of Serine/threonine-protein kinase Nek6 (Homo sapiens) (Q9HC98 whole entry): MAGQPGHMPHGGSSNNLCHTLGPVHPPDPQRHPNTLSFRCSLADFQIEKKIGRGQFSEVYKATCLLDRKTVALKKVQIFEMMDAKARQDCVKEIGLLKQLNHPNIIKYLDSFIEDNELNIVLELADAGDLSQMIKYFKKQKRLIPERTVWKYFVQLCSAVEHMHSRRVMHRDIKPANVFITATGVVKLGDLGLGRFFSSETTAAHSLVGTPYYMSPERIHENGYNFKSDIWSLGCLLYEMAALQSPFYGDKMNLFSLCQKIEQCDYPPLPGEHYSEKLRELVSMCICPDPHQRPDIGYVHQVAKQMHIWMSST
# [17] = molecular target: Serine/threonine-protein kinase Nek6 (Homo sapiens) (UniProt Q9HC98); conditions: at 1 µM
# [18] = molecular target: Serine/threonine-protein kinase Nek7 (Homo sapiens) (UniProt Q8TDX7); conditions: at 0.1 µM
# Sequence of Serine/threonine-protein kinase Nek7 (Homo sapiens) (Q8TDX7 whole entry, looked up): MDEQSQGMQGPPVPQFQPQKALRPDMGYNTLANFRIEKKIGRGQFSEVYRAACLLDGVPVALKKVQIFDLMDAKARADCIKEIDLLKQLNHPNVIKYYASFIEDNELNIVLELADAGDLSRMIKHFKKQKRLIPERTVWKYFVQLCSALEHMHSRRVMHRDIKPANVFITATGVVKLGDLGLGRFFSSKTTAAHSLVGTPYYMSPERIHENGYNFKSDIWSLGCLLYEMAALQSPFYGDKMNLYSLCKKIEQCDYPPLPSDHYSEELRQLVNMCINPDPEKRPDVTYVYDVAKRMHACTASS
# [19] = molecular target: Serine/threonine-protein kinase Nek7 (Homo sapiens) (UniProt Q8TDX7); conditions: at 1 µM
# [20] = molecular target: T7, Serine/threonine-protein kinase Nek9 (Homo sapiens) (UniProt Q8TD19); conditions: at 0.1 µM;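 further: reported value is the mean percent inhibition of NEK9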
# T7 sequence (whole entry): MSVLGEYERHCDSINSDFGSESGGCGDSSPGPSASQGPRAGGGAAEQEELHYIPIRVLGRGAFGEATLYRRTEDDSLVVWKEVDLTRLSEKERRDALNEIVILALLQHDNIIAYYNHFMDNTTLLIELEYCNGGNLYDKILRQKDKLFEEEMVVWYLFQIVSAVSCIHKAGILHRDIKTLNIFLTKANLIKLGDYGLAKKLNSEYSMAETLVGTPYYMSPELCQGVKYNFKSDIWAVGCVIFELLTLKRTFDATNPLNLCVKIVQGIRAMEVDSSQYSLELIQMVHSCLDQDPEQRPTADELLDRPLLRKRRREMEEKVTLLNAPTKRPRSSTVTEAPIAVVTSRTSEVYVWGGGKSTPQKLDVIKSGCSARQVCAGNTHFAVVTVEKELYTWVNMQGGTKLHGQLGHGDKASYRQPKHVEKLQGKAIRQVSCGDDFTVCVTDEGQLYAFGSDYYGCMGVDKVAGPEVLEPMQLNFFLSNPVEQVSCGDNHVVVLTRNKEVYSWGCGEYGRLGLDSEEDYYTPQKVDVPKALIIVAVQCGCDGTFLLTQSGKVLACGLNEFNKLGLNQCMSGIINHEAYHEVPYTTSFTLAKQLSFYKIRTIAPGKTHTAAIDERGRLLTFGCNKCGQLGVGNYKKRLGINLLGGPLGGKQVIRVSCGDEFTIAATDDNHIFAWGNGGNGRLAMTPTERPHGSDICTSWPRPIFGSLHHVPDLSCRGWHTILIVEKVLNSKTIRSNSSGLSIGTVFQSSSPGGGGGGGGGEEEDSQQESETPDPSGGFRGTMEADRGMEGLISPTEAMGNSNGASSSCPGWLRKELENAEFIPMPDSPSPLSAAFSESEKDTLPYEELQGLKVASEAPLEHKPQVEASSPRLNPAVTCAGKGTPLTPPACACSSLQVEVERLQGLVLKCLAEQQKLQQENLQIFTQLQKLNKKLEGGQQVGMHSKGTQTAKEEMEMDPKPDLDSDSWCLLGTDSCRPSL
# Sequence of Sphingosine kinase 1 (Homo sapiens) (Q9NYA1 whole entry): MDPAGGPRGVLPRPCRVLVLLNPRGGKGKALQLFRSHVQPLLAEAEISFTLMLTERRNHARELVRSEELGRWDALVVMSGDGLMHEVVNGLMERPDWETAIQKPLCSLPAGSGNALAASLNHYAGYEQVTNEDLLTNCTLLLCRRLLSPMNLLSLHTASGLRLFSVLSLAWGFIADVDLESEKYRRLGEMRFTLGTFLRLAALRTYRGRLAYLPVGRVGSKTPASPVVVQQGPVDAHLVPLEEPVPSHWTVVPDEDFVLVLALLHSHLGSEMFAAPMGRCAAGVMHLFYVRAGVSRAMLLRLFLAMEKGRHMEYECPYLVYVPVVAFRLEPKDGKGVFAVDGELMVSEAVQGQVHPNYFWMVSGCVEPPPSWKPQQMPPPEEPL
smiles,measurement,setting,value
COC(=O)Nc1nc2cc(Oc3ccc(NC(=O)Nc4cccc(C(=O)O)c4)cc3)ccc2[nH]1,inhibition,[1],-2.52%
same,inhibition,[2],0.52%
same,inhibition,[3],-0.25%
same,inhibition,[4],1.52%
same,inhibition,[5],8.32%
same,inhibition,[6],5.47%
same,inhibition,[7],-3.86%
same,inhibition,[8],1.26%
same,inhibition,[9],2.79%
same,inhibition,[10],3.11%
same,inhibition,[11],3.63%
same,inhibition,[12],0.04%
same,inhibition,[13],2.1%
same,inhibition,[14],-0.46%
same,inhibition,[15],-6.05%
same,inhibition,[16],-0.14%
same,inhibition,[17],-0.54%
same,inhibition,[18],-2.43%
same,inhibition,[19],-0.18%
same,inhibition,[20],3.39%
